HepG2 viability: kills HepG2 cells in TGF-b inhibitor counter-screen; HepG2 CAGA-GFP viability, ATP luminescence, 18 h; Potency, µM (series often up to 46.1 µM), for the others: at the highest dose activity change, negative = cytotoxicity, hits mostly cytotoxic; hit rate 0.76% among 410,000
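HepG2 CAGA-GFP cells (1000/well, DMEM with 1% FBS) received compound, then TGF-beta at 500 pg/mL final, and were incubated 18 hours at 37 degrees C. Viability was read by CellTiter-Glo luminescence. Media-only wells were set as complete cell-killing and DMSO as no toxicity.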
S2 tox: cell viability loss in ATXN counter-screen. S2 cells (HEK-293 line with an ATXN2-luciferase reporter) viability, CellTiter-Fluor protease fluorescence, 24 h. Potency, µM (top dose mostly 56.7 µM), hits mostly cytotoxic. hit rate 0.49% among 400,000; also: nearly all actives have a fitted effect of over 40% in size
VP16 counter: inhibits Gal4-VP16 luciferase reporter, ROR gamma counter-screen; Drosophila S2 Gal4-VP16 UAS-luciferase, luminescence, 20 h; Potency, µM (doses to about 53.6 µM), for the others: top-dose activity, negative = inhibition, hits mostly inhibitors; hit rate 3.5% among 310,000; AID 2546;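 also: Gal4-VP16 expression switched on by copper sulfate through the metallothionein promoter; % is scaled to controls: 0 for no effect and ±100 for the full control effect; nearly all actives have a fitted effect of over 50% in size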
RORg inh: inhibitors of mouse ROR gamma transcriptional activity. hit rate 5.4% among 310,000. P51450. Potency, µM (highest dose often 53.6 µM), inactives show at the highest dose activity change, negative = inhibition, most hits filed as inhibitors. AID 2551. Drosophila S2 Gal4-RORgamma UAS-luciferase reporter, 20 h; also: % is scaled to controls: 0 for no effect and ±100 for the full control effect; nearly all actives have a fitted effect of over 60% in size
Target sequence (P51450 whole entry, looked up, the tested form may be a part): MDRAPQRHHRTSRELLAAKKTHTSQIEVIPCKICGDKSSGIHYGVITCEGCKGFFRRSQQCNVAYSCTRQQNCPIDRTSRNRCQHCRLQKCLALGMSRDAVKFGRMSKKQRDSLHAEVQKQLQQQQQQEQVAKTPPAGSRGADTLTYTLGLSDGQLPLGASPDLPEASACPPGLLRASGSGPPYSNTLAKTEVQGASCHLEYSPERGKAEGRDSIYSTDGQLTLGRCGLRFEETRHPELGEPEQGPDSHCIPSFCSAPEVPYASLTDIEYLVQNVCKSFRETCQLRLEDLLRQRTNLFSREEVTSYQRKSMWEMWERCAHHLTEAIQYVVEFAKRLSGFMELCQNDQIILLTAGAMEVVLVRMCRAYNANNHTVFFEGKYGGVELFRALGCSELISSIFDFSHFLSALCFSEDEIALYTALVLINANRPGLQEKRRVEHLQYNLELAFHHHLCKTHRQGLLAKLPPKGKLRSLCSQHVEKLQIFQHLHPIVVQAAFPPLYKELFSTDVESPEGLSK
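Drosophila Schneider cells stably carrying a metallothionein-driven Gal4 DBD–ROR gamma fusion and a UAS-Photinus luciferase reporter were exposed to compound for 1 hr, then induced with copper sulfate (700 uM final) for 20 hr at ambient temperature before luminescence reading.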
TGFb SMAD3 inh: TGF-b pathway inhibition | AID 588855 | HepG2 CAGA-GFP TGF-b/SMAD3 reporter, GFP fluorescence, 18 h; TGF-beta stimulated, 500 pg/mL final | Potency, µM (titrated, usually from 46.1 µM), inactives show at the highest dose activity, negative = inhibition, most hits filed as inhibitors | hit rate 1.2% among 410,000; also: % is scaled to controls: 0 for no effect and ±100 for the full control effect; nearly all actives have a fitted effect of over 65% in size
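TGF-beta reporter screen: HEPG2 CAGA-GFP, 1% FBS, 500 pg/mL TGF-beta final, 18 h; per-cell GFP summed per well; curves fitted and categorized by class.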
ATXN2 expr inh: inhibitors of ATXN2 expression | Potency, µM (highest dose often 57 µM), for the others: at the top dose activity change, negative = inhibition, hits mostly inhibitors | hit rate 0.72% among 360,000 | HEK-293 ATXN2-luciferase reporter, luminescence, 24 h | AID 1745845; also: % is scaled to controls: 0 for no effect and ±100 for the full control effect; nearly all actives have a fitted effect of over 55% in size
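ATXN2-luciferase reporter cells (luciferase flanked by upstream and downstream ATXN2 gene portions) were treated 24 h at 37 °C with compounds at up to 57 uM. SteadyGlo luminescence gave expression; GF-AFC fluorescence gave viability.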
* marks the source's active call; other numbers are inactive results; i = inactive; u = inconclusive; x = no result given; ! = not active in a repeat. The list is not random: actives were taken first. Their share in the collection is about 6.3%. Calls follow the shape of the dose curve; as a rule, active = well fitted curve in the direction sought with a large enough effect; inconclusive = small, poorly fitted or top-dose-only effect, or another doubt; inactive = no such curve, though single readings can be large; an effect the other way counts as inactive or inconclusive. Potency is read from the fitted curve at half-maximal effect.

SMILES	HepG2 viability	S2 tox	VP16 counter	RORg inh	TGFb SMAD3 inh	ATXN2 expr inh
CCCn1c(=O)sc2cc(NC(=O)c3ccccc3OCC)ccc21	-22%	i	x	x	-9%	6%
Cc1ccc2nc(-c3ccccn3)oc2c1	-65%	i	u	10µM*	2%	-21%
COc1ccccc1CNc1nc(-c2ccc(N(C)C)cc2)nc2ccccc12	x	x	u	7.9µM*	x	x
COc1cccc(C(NC(C)=O)c2nc(-c3ccoc3)cs2)c1 (configuration not stated)	-6%	i	x	x	-14%	5%
COc1cccc(/C=N/Nc2ccnc(=O)[nH]2)c1O	-28%	i	8.9µM*	4µM*	-31%	u
Cc1nn(-c2ccccn2)c2c1C(c1ccccc1Cl)C1=C(N2)c2ccccc2C1=O (configuration not stated)	-1%	2.2µM*	u	2.8µM*	-4%	u
O=C(O)c1ccc(-n2c(-c3ccccc3)n[nH]c2=S)cc1	-25%	i	-1%	6%	-5%	7%
CCN1CCN(C(c2cccs2)C(C)NC(=S)NC2CCCCC2)CC1 (configuration not stated)	26%	i	3%	-44%	11%	3%
CCCCn1c(-c2ccoc2C)n[nH]c1=S	12%	i	-2%	3%	-2%	-1%
COc1ccc(-c2cnc3c(-c4ccc(F)cc4)cnn3c2N)cc1	4%	i	17%	-33%	3%	68%
COc1cc(N=c2ssnc2Cl)cc(OC)c1	-3%	u	7.1µM*	4µM*	u	-22%
O=C1CN(c2ccccc2F)C(=O)CN1c1ccccc1F	-9%	i	3%	0%	-3%	4%
O=C(NCC1Cc2cc(F)cc(-c3cccnc3)c2O1)c1cnn(-c2ccccc2)c1 (configuration not stated)	x	i	x	x	x	x
OCCNCc1cc(Br)ccc1OCc1ccc(Cl)cc1Cl	16µM*	u	-4%	0%	u	u
CC1(C(=O)Nc2ccc3c(c2)OCO3)CCN1C(=O)Cc1cc(F)ccc1F (configuration not stated)	-10%	i	x	x	1%	-3%
COc1ccccc1Nc1nc(C)cs1	13%	i	u	11µM*!	5%	24%
Cc1ccnc(Nc2nc(-c3ccc(O)c(O)c3)cs2)c1	-41%	u	5.6µM*	11µM*	14µM*	26%
Cc1cc([N+](=O)[O-])nn1CC(=O)NNC(=S)Nc1ccc(F)cc1	-2%	i	u	14µM*	0%	0%
Cc1[nH]n(-c2ccccc2)c(=O)c1C(C[N+](=O)[O-])c1ccccc1Cl (configuration not stated)	-10%	i	14%	7%	-8%	-3%
Cc1cc2ncc(-c3ccc(Cl)cc3)c(N)n2n1	-4%	i	u	u	-3%	20%
CC(C)=CCc1c2c(c3occ(-c4ccc(O)c(O)c4)c(=O)c3c1O)C=CC(C)(C)O2	8.9µM*	u	u	u	10µM*	22µM*
CCOc1ccc(C(=O)/C=C/c2cc(OC)c(OC)c(OC)c2)cc1	8%	i	0%	u	u	-30%
Cc1ccc(Cl)cc1N1CCN(C(=O)c2c(C)oc3ncnc(N4CCOCC4)c23)CC1	-20%	x	x	x	u	x
COc1ccc2nc(C)cc(N/N=C/c3ccc(F)cc3)c2c1	5µM*	u	5µM*	4µM*	4µM*	u
Cc1ccc(-c2nnc(Nc3ccc4c(c3)OCO4)c3ccccc23)cc1S(=O)(=O)NCCO	31%	i	-7%	u	u	0%
SMILES	HepG2 viability	S2 tox	VP16 counter	RORg inh	TGFb SMAD3 inh	ATXN2 expr inh
CC1CN(S(=O)(=O)c2ccc(C(=O)Nc3nc(-c4cc5ccccc5o4)cs3)cc2)CC(C)O1 (configuration not stated)	-2%	i	2.8µM*	u	-4%	u
CC(C)(C)c1cc(C(=O)Nc2ccc(F)cc2)n(Cc2ccc(F)cc2)n1	-54%	u	u	11µM*	u	x
Cc1cc(C)c2nc(NC(=O)c3ccco3)sc2c1	-25%	i	10µM*	4.5µM*	-5%	x
Cc1ccc(NC(=S)c2nc3ccccc3[nH]2)cc1	-38%	i	7.9µM*	3.2µM*	u	59%
O=C(NNC1=NCCN1Cc1ccccc1)c1cccc(C(F)(F)F)c1	5%	i	11µM*	3.2µM*	-4%	24%
CN1CCN(C(=S)c2cn(Cc3cccc(F)c3)c3ccccc23)CC1	-29%	i	-8%	13µM*	-2%	x
CC1(C)Cc2c(cnn2-c2ccc(F)cc2)C(NC(=O)CCC(F)(F)F)C1 (configuration not stated)	-12%	i	-7%	33%	-3%	1%
CCOC(=O)c1c(SCCN2CCCC2)n(-c2ccccc2)c(=S)n(-c2ccccc2)c1=O	-47%	u	x	x	u	22µM*
Cc1ccc(-n2cc(CNCCc3cscn3)c(-c3ccc(F)cc3)n2)cc1	-63%	u	27%	-44%	u	u
CC(C)(C)c1ccc(C(=O)c2c[nH]c(C(=O)NCc3ccco3)c2)cc1	-6%	i	13µM*	u	8%	-1%
CCCCCCCCC(=O)N/N=C/c1ccccn1	-22%	i	-8%	-88%	u	-24%
Cc1nc(S/C(=C\c2ccc(OCc3ccccc3Cl)cc2)C(=O)O)n[nH]1	0%	i	u	1µM*	-10%	5%
S=C1NC2(CCCCC2)Cc2ccccc21	-54%	i	u	1.1µM*	-12%	-27%
CCOc1ccc(NCc2cccn2-c2nnc(N3CCC(C(=O)NCCCN4CCCCC4C)CC3)s2)cc1 (configuration not stated)	20µM*	i	-4%	4%	-23%	x
Cc1cc(C(=O)COC(=O)c2ccccc2O)c(C)n1Cc1cccs1	-3%	i	7.1µM*	3.5µM*	-37%	0.71µM*
CC(=O)/C=C/c1ccc2ccccc2n1	20µM*	i	u	10µM*	u	2%
O=C(NNC(=O)C(c1ccccc1)c1ccccc1)c1ccccn1	-21%	i	u	5.6µM*	u	u
CC(O)(c1ccccc1)[N+]1(CC(=O)c2ccccc2)C=CC=C1 (configuration not stated)	-20%	x	x	x	-9%	x
O=NN(CCCl)C(=O)NC1CCCCC1	x	i	-9%	13%	x	-19%
COc1ccc(C(=O)C2C3C4COC(O4)C(=O)C3C3C=Cc4ccccc4N32)c(OC)c1 (configuration not stated)	x	x	-27%	u	x	x
